Measurements as given in the supplement of paper PMC8728848.
The sample as a whole holds a higher share of the strongest signals than the screen did.

Experiments:
Experiment in all cases: glycan array binding signal (z-score within array); higher = stronger binding
Details in all cases: glycan notation: IUPAC condensed, linker removed
[1] = target: Fuc(a1-2)Gal(b1-3)GalNAc(b1-4)[Neu5Ac(a2-3)]Gal(b1-4)Glc
Procedure, shortened: (§1)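 The Consortium for Functional Glycomics database supplied 3228 glycan arrays, of which those lacking an available protein sequence were dropped. The binding signal, a within-array Z-score, was averaged across arrays of the same protein sequence and across linkers. Negative scores can be read as non-binding.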

[2] = target: Fuc(a1-2)Gal(b1-3)GlcNAc(b1-2)Man(a1-3)[Fuc(a1-2)Gal(b1-3)GlcNAc(b1-2)Man(a1-6)]Man(b1-4)GlcNAc(b1-4)[Fuc(a1-6)]GlcNAc
Procedure, shortened: as §1

[3] = target: Fuc(a1-2)Gal(b1-3)[Fuc(a1-4)]GlcNAc(b1-2)Man(a1-3)[Fuc(a1-2)Gal(b1-3)[Fuc(a1-4)]GlcNAc(b1-2)Man(a1-3)]Man(b1-4)GlcNAc(b1-4)GlcNAc
Procedure, shortened: as §1

[4] = target: Fuc(a1-2)Gal(b1-3)[Fuc(a1-4)]GlcNAc(b1-2)Man(a1-3)[Fuc(a1-2)Gal(b1-3)[Fuc(a1-4)]GlcNAc(b1-2)Man(a1-6)]Man(b1-4)GlcNAc(b1-4)GlcNAc
Procedure, shortened: as §1

[5] = target: Fuc(a1-2)Gal(b1-4)Fuc(a1-3)]GlcNAc(b1-2)Man(a1-3)[Fuc(a1-2)Gal(b1-4)[Fuc(a1-3)]GlcNAc(b1-2)Man(a1-6)]Man(b1-4)GlcNAc(b1-4)GlcNAc
Procedure, shortened: as §1

[6] = target: Fuc(a1-2)Gal(b1-4)[Fuc(a1-3)]GlcNAc(b1-2)Man(a1-3)[Fuc(a1-2)Gal(b1-4)[Fuc(a1-3)]GlcNAc(b1-2)Man(a1-6)]Man(b1-4)GlcNAc(b1-4)GlcNAc
Procedure, shortened: as §1

[7] = target: Fuc(a1-2)[Gal(a1-3)]Gal(b1-3)GlcNAc(b1-3)GalNAc
Procedure, shortened: as §1

[8] = target: Fuc(a1-2)[Gal(a1-3)]Gal(b1-4)GlcNAc(b1-2)Man(a1-3)[Fuc(a1-2)[Gal(a1-3)]Gal(b1-4)GlcNAc(b1-2)Man(a1-6)]Man(b1-4)GlcNAc(b1-4)[Fuc(a1-6)]GlcNAc
Procedure, shortened: as §1

[9] = target: Fuc(a1-2)[Gal(a1-3)]Gal(b1-4)GlcNAc(b1-3)[Fuc(a1-2)[Gal(a1-3)]Gal(b1-4)GlcNAc(b1-6)]GalNAc
Procedure, shortened: as §1

[10] = target: Fuc(a1-2)[Gal(a1-3)]Gal(b1-4)[Fuc(a1-3)]Glc
Procedure, shortened: as §1

[11] = target: Fuc(a1-2)[GalNAc(a1-3)]Gal
Procedure, shortened: as §1

[12] = target: Fuc(a1-2)[GalNAc(a1-3)]Gal(b1-3)GalNAc(a1-3)[Fuc(a1-2)]Gal(b1-4)GlcNAc
Procedure, shortened: as §1

[13] = target: Fuc(a1-2)[GalNAc(a1-3)]Gal(b1-4)Glc
Procedure, shortened: as §1

[14] = target: Fuc(a1-3)[Gal3S(b1-4)]Glc
Procedure, shortened: as §1

[15] = target: Gal(b1-3)GalNAc(a1-3)[Fuc(a1-2)]Gal(b1-4)GlcNAc
Procedure, shortened: as §1

[16] = target: Gal(b1-3)GlcNAc(b1-2)Man(a1-3)[GlcNAc(b1-4)][Gal(b1-3)GlcNAc(b1-2)Man(a1-6)]Man(b1-4)GlcNAc(b1-4)GlcNAc
Procedure, shortened: as §1

[17] = target: Gal(b1-3)GlcNAc(b1-3)Gal(b1-4)GlcNAc(b1-3)Gal(b1-4)GlcNAc(b1-2)[Gal(b1-3)GlcNAc(b1-3)Gal(b1-4)GlcNAc(b1-3)Gal(b1-4)GlcNAc(b1-6)]Man(a1-6)[Gal(b1-3)GlcNAc(b1-3)Gal(b1-4)GlcNAc(b1-3)Gal(b1-4)GlcNAc(b1-2)Man(a1-3)]Man(b1-4)GlcNAc(b1-4)[Fuc(a1-6)]GlcNAc
Procedure, shortened: as §1

[18] = target: Gal(b1-3)GlcNAc(b1-3)Gal(b1-4)[Fuc(a1-3)]GlcNAc
Procedure, shortened: as §1

[19] = target: Gal(b1-3)[Fuc(a1-4)]GlcNAc(b1-2)Man
Procedure, shortened: as §1

[20] = target: Gal(b1-4)GalNAc(b1-3)[Fuc(a1-2)]Gal(b1-4)GlcNAc
Procedure, shortened: as §1

[21] = target: Gal(b1-4)GlcNAc(b1-2)Man(a1-3)[Gal(b1-4)GlcNAc(b1-2)Man(a1-6)]Man(b1-4)GlcNAc(b1-4)GlcNAc
Procedure, shortened: as §1

[22] = target: Gal(b1-4)GlcNAc(b1-2)Man(a1-6)[Man(a1-3)]Man(b1-4)GlcNAc(b1-4)GlcNAc
Procedure, shortened: as §1

[23] = target: Gal(b1-4)GlcNAc(b1-2)[Gal(b1-4)GlcNAc(b1-4)]Man(a1-3)[Gal(b1-4)GlcNAc(b1-2)Man(a1-6)]Man(b1-4)GlcNAc(b1-4)GlcNAc
Procedure, shortened: as §1

[24] = target: Gal(b1-4)GlcNAc(b1-2)[Gal(b1-4)GlcNAc(b1-4)]Man(a1-3)[Gal(b1-4)GlcNAc(b1-2)[Gal(b1-4)GlcNAc(b1-6)]Man(a1-6)]Man(b1-4)GlcNAc(b1-4)GlcNAc
Procedure, shortened: as §1

[25] = target: Gal(b1-4)GlcNAc(b1-2)[Gal(b1-4)GlcNAc(b1-4)]Man(a1-3)[GlcNAc(b1-4)][Gal(b1-4)GlcNAc(b1-2)Man(a1-6)]Man(b1-4)GlcNAc(b1-4)GlcNAc
Procedure, shortened: as §1

[26] = target: Gal(b1-4)GlcNAc(b1-3)Gal(b1-3)GalNAc
Procedure, shortened: as §1

[27] = target: Gal(b1-4)GlcNAc(b1-3)Gal(b1-4)GlcNAc(b1-2)Man(a1-3)[Gal(b1-4)GlcNAc(b1-3)Gal(b1-4)GlcNAc(b1-2)Man(a1-6)]Man(b1-4)GlcNAc(b1-4)[Fuc(a1-6)]GlcNAc
Procedure, shortened: as §1

B1: Flo1 (Saccharomyces cerevisiae), P32768 (protein)
chain: SGATEACLPAGQRKSGMNINFYQYSLKDSSTYSNAAYMAYGYASKTKLGSVGGQTDISIDYNIPCVSSSGTFPCPQEDSYGNWGCKGMGACSNSQGIAYWSTDLFGFYTTPTNVTLEMTGYFLPPQTGSYTFKFATVDDSAILSVGGATAFNCCAQQQPPITSTNFTIDGIKPWGGSLPPNIEGTVYMYAGYYYPMKVVYSNAVSWGTLPISVTLPDGTTVSDDFEGYVYSFDDDLSQSNCTVPDPSNY
- glycan array binding signal (z-score) [1]: -0.19
- glycan array binding signal (z-score) [2]: 1.41
- glycan array binding signal (z-score) [3]: -0.362
- glycan array binding signal (z-score) [4]: 2.44
- glycan array binding signal (z-score) [5]: 3.01
- glycan array binding signal (z-score) [6]: 2.48
- glycan array binding signal (z-score) [7]: 2.18
- glycan array binding signal (z-score) [8]: 3.01
- glycan array binding signal (z-score) [9]: 0.353
- glycan array binding signal (z-score) [10]: -0.047
- glycan array binding signal (z-score) [11]: -0.514
- glycan array binding signal (z-score) [12]: 0.065
- glycan array binding signal (z-score) [13]: 0.017
- glycan array binding signal (z-score) [14]: 0.119
- glycan array binding signal (z-score) [15]: -0.653
- glycan array binding signal (z-score) [16]: 1.05
- glycan array binding signal (z-score) [17]: 2.69
- glycan array binding signal (z-score) [18]: -0.364
- glycan array binding signal (z-score) [19]: 2.33
- glycan array binding signal (z-score) [20]: 0.699
- glycan array binding signal (z-score) [21]: -0.067
- glycan array binding signal (z-score) [22]: 0.098
- glycan array binding signal (z-score) [23]: -0.087
- glycan array binding signal (z-score) [24]: 0.251
- glycan array binding signal (z-score) [25]: 0.797
- glycan array binding signal (z-score) [26]: -0.714
- glycan array binding signal (z-score) [27]: 8.23
